The text below walks through data of PubChem BioAssay (NCATS).

The structures appear in SMILES notation. Inconclusive results are not listed. A number with no mark means an inactive call. Calls of active or inactive are those of the source. Calls come from the whole dose curve; as a rule, active = well fitted cell-killing curve with a large enough effect; inconclusive = small, poorly fitted or top-dose-only effect, or effect the other way; inactive = flat fitted curve, though single readings scatter.
% is set by controls: 0 for no effect and ±100 for the full control effect; potency is the fitted concentration of half-maximal effect.

One assay has as its system SKOV3. The experiment in a line: Primary qHTS to identify gynecologic anti-cancer compounds using libraries of approved drugs and bioactive compounds (AID 1345084). Note: nearly all actives have a fitted effect of over 55% in size. The following applies: Gynecologic cancer cell panel viability, ATPlite luminescence, 48 h; series mostly up to 57.5 µM; activity change, negative = cytotoxicity: at the top concentration. In short, it runs like this:
(§1)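 Cells, 1,000 per well, were allowed to settle for 16 h at 37 C before compound addition. Five concentrations were tested for 48 h, and viability was read by ATPlite luminescence after 15 min at room temperature.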
For orientation: In qHTS, concentration-response curves come from the screen itself.
For the compound `OCC(Cc1ccccc1)Nc1nc(Oc2ccc3c(c2)CCC3)nc2c1ncn2Cc1ccc(-c2ccccc2)cc1` (stereo not given), the “activity change, negative = cytotoxicity” value was 2.35%.
Same read-out and setting: to `CC[C@H](CO)Nc1nc(Nc2cccc(-c3ccccn3)c2)c2ncn(C(C)C)c2n1` belongs -26.7%; to `CCCCn1c(-c2ccccc2)nc(-c2ccccc2)c1CN(Cc1ccc2c(c1)OCO2)Cc1ccc2c(c1)OCO2`, -29.7%.
Regarding `CCOC(=O)c1cccc(CNc2ccc(N(C)C(=O)Nc3ccccc3)cc2)c1`, the Potency was 14.1 µM (active).
In the case of `CC1CCN(C(c2ccc(F)cc2)c2ccc(C(C)C(=O)O)cc2-c2ccc(C(F)(F)F)cc2)CC1` (stereo not given), the “activity change, negative = cytotoxicity” value is -17.6%.
Regarding `O=C(NC(NC(=S)Nc1ccc(F)c([N+](=O)[O-])c1)C(Cl)(Cl)Cl)C(c1ccccc1)c1ccccc1` (stereo not given), the “activity change, negative = cytotoxicity” value is 0% [at 25.3 µM].
Same read-out and setting: the same measure for `COc1ccc(CNC(=O)Nc2ncc([N+](=O)[O-])s2)cc1`: -1.7%.
Regarding `C=C(C)C(=O)O[C@H]1[C@H]2C(=C)C(=O)O[C@@H]2C[C@@H](C)/C=C\C(=O)[C@](C)(O)[C@@H]1OC(C)=O`, the Potency was 11.2 µM (active).
In the case of `CC(=O)C1=C(O)C2c3c[nH]c4cccc(c34)CC2C(C)(C)N(C)C1=O` (stereo not given), the “activity change, negative = cytotoxicity” value was 0%.
Consider `CC(C)N(CCCNC(=O)Nc1ccc(C(C)(C)C)cc1)C[C@H]1O[C@@H](n2cc(Br)c3c(N)ncnc32)[C@H](O)[C@@H]1O`, for which the “activity change, negative = cytotoxicity” value is -26.7%.
Take `O=C(c1ccc(F)c(F)c1Nc1ccc(I)cc1F)N1CC(O)(C2CCCCN2)C1` (stereo not given): the Potency was 20 µM (active).
Regarding `O=[N+]([O-])c1ccc(-[n+]2nc(-c3ccccc3)nn2-c2ccc(I)cc2)cc1`, the “activity change, negative = cytotoxicity” value is -3.65%.
Still for that read-out and setting: to `COc1ccccc1NC(=O)Nc1ccc2ccccc2c1` belongs -3.01%.
In the case of `CN1CCN(C(=O)c2ccc(Nc3nccc(-c4cccs4)n3)cc2Cl)CC1`, the “activity change, negative = cytotoxicity” value was -21.9%.
As for `CCN(CCCOc1ccc2c(Nc3cc(CC(=O)Nc4cccc(F)c4)[nH]n3)ncnc2c1)CCOP(=O)(O)O`, the Potency was 15.8 µM (active).
Still for that read-out and setting: to `CC(C)CCC[C@@H](C)[C@H]1CC[C@H]2[C@@H]3CC=C4C[C@@H](OC(=O)NCCN(C)C)CC[C@]4(C)[C@H]3CC[C@]12C` belongs 22.4 µM (active).
Consider `COc1cc2ncnc(Nc3ccc(Oc4ccccc4)cc3)c2cc1OC`, for which the Potency was 28.2 µM (active).

The subject of a further assay is Tov-21-G. The assay is described as above. The note with it: Gynecologic cancer cell panel viability, ATPlite luminescence, 48 h; series mostly up to 57.5 µM; activity change, negative = cytotoxicity: at the top concentration. A digest of the protocol: as §1
For the compound `Oc1ccc(Nc2nc(-c3ccc(Cl)cc3)cs2)cc1`, the “activity change, negative = cytotoxicity” value was -22.4%.
As for `OCC(Cc1ccccc1)Nc1nc(Oc2ccc3c(c2)CCC3)nc2c1ncn2Cc1ccc(-c2ccccc2)cc1` (stereo not given), the “activity change, negative = cytotoxicity” value is -15.1%.
The same measure, in the same setting: to `Cc1cc2nc(NCCCO)n(CC(=O)c3cc(C(C)(C)C)c(O)c(C(C)(C)C)c3)c2cc1C` belongs -5.12%; to `Cc1ccccc1C(=O)Nc1ccc(C(=O)N2CCC[C@@H](O)c3cc(Cl)ccc32)c(C)c1`, -3.84%.
Same read-out and setting: to `CCCCn1c(-c2ccccc2)nc(-c2ccccc2)c1CN(Cc1ccc2c(c1)OCO2)Cc1ccc2c(c1)OCO2` belongs -2.55%; to `CCOC(=O)c1cccc(CNc2ccc(N(C)C(=O)Nc3ccccc3)cc2)c1`, -20.6%.
On the same count and under the same terms, the same measure for `CC1CCN(C(c2ccc(F)cc2)c2ccc(C(C)C(=O)O)cc2-c2ccc(C(F)(F)F)cc2)CC1` (stereo not given): 23.7%.
Take `O=C(NC(NC(=S)Nc1ccc(F)c([N+](=O)[O-])c1)C(Cl)(Cl)Cl)C(c1ccccc1)c1ccccc1` (stereo not given): the “activity change, negative = cytotoxicity” value is -0.397% [at 25.3 µM].
In the case of `COc1ccc(CNC(=O)Nc2ncc([N+](=O)[O-])s2)cc1`, the “activity change, negative = cytotoxicity” value is -16.9%.
On the same count and under the same terms, the same measure for `OCC(CO)(CO)NCC(O)Cn1c2ccc(Cl)cc2c2cc(Cl)ccc21` (stereo not given): 2.22%.
Still for that read-out and setting: the same measure for `COCCOCCOc1ccc(C2=N[C@@](C)(C(=O)O)CS2)c(O)c1`: -37.5%.
For the compound `C=C(C)C(=O)O[C@H]1[C@H]2C(=C)C(=O)O[C@@H]2C[C@@H](C)/C=C\C(=O)[C@](C)(O)[C@@H]1OC(C)=O`, the Potency is 7.94 µM (active).
Turning to `CC(=O)C1=C(O)C2c3c[nH]c4cccc(c34)CC2C(C)(C)N(C)C1=O` (stereo not given), the “activity change, negative = cytotoxicity” value is -3.57%.
Same read-out and setting: to `CC(C)N(CCCNC(=O)Nc1ccc(C(C)(C)C)cc1)C[C@H]1O[C@@H](n2cc(Br)c3c(N)ncnc32)[C@H](O)[C@@H]1O` belongs 5%.
Consider `CC1CCCC(SCC(O)C(=O)O)CC(=O)c2c(O)cc(O)cc2CC(=O)O1` (stereo not given), for which the “activity change, negative = cytotoxicity” value is -28.8% [at 25.3 µM].
Still for that read-out and setting: to `Cn1cc(-c2cnc3ccc4ccc(CS(=O)(=O)NCc5ccccn5)cc4c(=O)c3c2)cn1` belongs -16.4%.
As for `C=C1[C@@H](C2=CC(=O)OC2)CC[C@@]2(O)[C@@H]1CC1[C@H]2CC[C@@H]2C[C@@H](O[C@H]3O[C@@H](C)[C@@H](O[C@@H]4O[C@H](CO[C@@H]5O[C@H](CO)[C@@H](O)[C@H](O)[C@H]5O)[C@@H](O)[C@H](O)[C@H]4O)[C@H](OC)[C@H]3O)CC[C@]12C` (stereo not given in full), the Potency is 3.16 µM (active).
On to `C=C(C)[C@@H]1CC[C@]2(C(=O)O)CC[C@]3(C)C(CCC4[C@@]5(C)C[C@@H](O)[C@H](O)C(C)(C)C5CC[C@]43C)C12` (stereo not given in full), for which the “activity change, negative = cytotoxicity” value was 3.48% [at 25.3 µM].
The same measure, in the same setting: to `CC(C)CCC[C@@H](C)[C@H]1CC[C@H]2[C@@H]3CC=C4C[C@@H](OC(=O)NCCN(C)C)CC[C@]4(C)[C@H]3CC[C@]12C` belongs -15.9%.
Take `O=C(NNc1ccccc1)c1ccncc1`: the “activity change, negative = cytotoxicity” value is -0.337%.
Consider `CC(C)(C)c1ccc(CNC(=S)NCc2ccc(NS(C)(=O)=O)c(F)c2)cc1`, for which the “activity change, negative = cytotoxicity” value is -16.3%.
With `CNCc1ccc(C)c(NC(=O)c2ccc(Nc3nc(-c4ccccc4)c4ccccc4n3)cc2)c1`, the “activity change, negative = cytotoxicity” value was 1.38%.
Still for that read-out and setting: the same measure for `CC1CCC(n2c3cnccc3c3cnc(Nc4ccc5c(n4)CCN(C(=O)CO)C5)nc32)CC1` (stereo not given): -9.43%.
